Jurkat NFkB inh – inhibitors of the PMA/ionomycin-induced NF-kB reporter in Jurkat cells. PMA/ionomycin-induced NF-kB luciferase reporter, luminescence. inhibition, % at 4 µM. actives 0.53% (n = 330,000). AID 435003; in the data active = inhibition above about 50%
Beta apoptosis – beta cell apoptosis inhibition | protection from apoptosis, % (no concentration beside the values) | actives 0.8% (n = 300,000) | INS-1E cytokine-induced death, ATP luminescence, 48 h; percent of positive-control rescue, neutral wells zero | AID 435005;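 active = Every replicate reaches about 75%, or at least half do and their mean reaches it too, limit read from the data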;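 also: 0% = cytokine-treated negative control wells and 100% = positive control rescue; higher means more ATP so stronger rescue from cytokine killing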
Mdm2 MdmX PPI – human Mdm2/MdmX binding inhibition | SaOS-2 split-luciferase Mdm2/MdmX complementation, luminescence | inhibition, % at 8 µM | actives 3% (n = 330,000) | AID 485346;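 active = inhibition of at least 50% at 8 µM in the primary screen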
697 NFkB inh – lowers PMA/ionomycin-induced NF-kB signal in 697 B cells. inhibition, % at 4 µM. 697 B-cell NF-kB luciferase reporter, 16 h. actives 0.33% (n = 330,000); in the data active = inhibition above about 35%
NTR1 agonist – activates human neurotensin receptor 1. P30989. NTR1-U2OS beta-arrestin-GFP spot imaging, agonist mode. activation, % at 20 µM. actives 0.17% (n = 330,000). AID 493036;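 active = activation at or above 40% of the spot to cytoplasm intensity ratio, with at least 20 cells analyzed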;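 also: 0% = DMSO without peptide and 100% = 100 nM NTR1 peptide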
A1 inh – inhibitors of the anti-apoptotic protein A1, read as caspase activation; MEF A1-2A-BIM cells, Caspase-Glo 3/7 luminescence, 3 h; percent of clofoctol response, vehicle zero; caspase activation, % (concentration not given with the values); actives 0.066% (n = 330,000); AID 2462;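 active = over half of replicate activation scores above 10%, or exactly half above 10 with the replicate mean above 10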
697 NFkB conf – inhibitors of the PMA/ionomycin-induced NF-kB reporter in 697 B cells, retest | shares compounds with 697 NFkB inh | 697 B-cell NF-kB luciferase, 16 h | inhibition, % at 4 µM | actives 35% (n = 2,000); in the data active = inhibition mostly above about 28%, no sharp cut-off; inactive = mostly below about 22%
The depositor's hits bear a star; ? = inconclusive; . = no result shown. Sampled rows, rich in hits. Any-hit rate of the full collection: about 3.8%.

SMILES	Jurkat NFkB inh	Beta apoptosis	Mdm2 MdmX PPI	697 NFkB inh	NTR1 agonist	A1 inh	697 NFkB conf
Cc1ccc(CN(C)C(=O)c2ccc(S(=O)(=O)N3CCCCCC3)cc2)o1	4	.	-29	8	1	.	.
COC(=O)c1ccc(OCC(O)CNCC(c2ccc(OC)cc2)N(C)C)c(OC)c1 (centres undefined)	-6	-5	3	3	0	0	.
CS(=O)(=O)Nc1cccc2cccnc12	5	4	31	-7	1	1	.
COc1cccc(/C=C2\SC(=S)N(CCCC(=O)Nc3ccc(C(=O)O)cc3)C2=O)c1	17	-8	24	53*	3	0	61*
N#C/C(=N\Nc1ccccc1Cl)C(=O)c1ccccc1	6	.	31	-13	1	-1	.
O=C1CCc2cc(S(=O)(=O)N3CCN(c4ccc(F)cc4)CC3)cc3c2N1CC3	-14	2	3	-17	-2	0	.
Nc1cc(Cl)nc(N/N=C/c2ccc([N+](=O)[O-])cc2)n1	2	10	-12	41*	0	0	11
O=C1NC(c2cc(Cl)cc([N+](=O)[O-])c2O)Nc2ccccc21 (centres undefined)	-15	-5	11	36*	3	-1	-2
CCC(=O)Nc1ccc(SC#N)cc1C	8	-26	34	21	4	0	.
Cc1nc(Nc2c(Cl)cccc2Cl)sc1C(=O)Nc1ccccc1	6	0	24	37*	1	0	36*
CCc1ccc(OC(=O)c2cccnc2)cc1	0	0	-38	-2	0	1	.
C=CCOc1ccc(NC(=O)C(=O)NCCCn2ccnc2)cc1	7	15	-7	46*	0	1	34*
COc1ccc(NC(=O)C(C)N=C2NS(=O)(=O)c3ccccc32)cc1S(N)(=O)=O (centres undefined)	8	-1	-3	8	1	1	.
COc1cc(C(=O)Nc2ccc(Nc3ccccc3)cc2)cc(OC)c1OC	2	.	40	-3	2	0	.
CCc1ccc(NC(=O)c2cccnc2)cc1	-51	27	-5	-30	10	-2	.
Cn1c(=N)n(CC(=O)c2ccccc2)c2ccccc21	-37	.	-62	-287	1	-7	-259
CCOC(=O)N1CCN(C(=O)CN(C)S(=O)(=O)c2ccc(OCC)cc2)CC1	-2	-5	-15	-6	2	0	.
Cc1ccc2c(c1)c1c3n2CCN=C3CCC1	-14	-7	14	-6	-1	1	.
Cc1ccc(NC(=O)CCN2C(=O)C3CC=CCC3C2=O)cc1Cl (centres undefined)	-6	.	-11	6	-1	.	.
CCN(CC(=O)Nc1c(F)cccc1F)C(=O)c1cc(S(=O)(=O)N(CC)CC)ccc1N1CCCCC1	5	25	-4	66*	2	-1	49*
CCC(=O)c1ccc(OCC(=O)NCc2ccccc2CN2CCCC2)cc1	-15	-6	5	-5	0	0	.
CCn1c(SCC(=O)Nc2nc3ccc(OC)cc3s2)nc2c1c(=O)n(C)c(=O)n2C	3	.	22	-7	22	-1	.
O=C1N=c2ccccc2=C1c1sc(=S)n(NC(=O)c2ccccc2)c1O	6	-1	-4	14	1	0	.
O=C(CSc1nnc(COc2ccccc2)o1)N1CCCCC1	-11	4	-3	11	0	0	.
O=C(NCc1ccccc1)c1ccc(C(=O)N(C2CCCCC2)C2CCCCC2)cc1	25	16	-16	35*	6	?	8
COc1cc(OC)cc(-c2nc3ccccc3c(=O)n2OC(=O)c2ccc(Br)cc2)c1	2	9	13	1	1	0	.
c1ccc(CN(Cc2ccccc2)Cc2nnc(-c3cc4ccccc4[nH]3)s2)cc1	2	-2	38	-3	-2	0	.
COCCNC(=O)c1c(N)n(-c2cccc(C)c2)c2nc3ccccc3nc12	-1	-8	26	35*	0	0	19

Assay outcomes: PubChem BioAssay, several laboratories
